Test in all cases: NCI-60 one-dose screen, 48 h (100 = growth as untreated, 0 = no growth, -100 = all killed)
Settings in all cases: 10 µM unless noted

Assay [1] relates to HCT-15 colon.
For assay [2], the system named is HT29 colon.
Assay [3] deals with SNB-75 CNS.
In assay [4] the test system is SNB-19 CNS.
Assay [5] relates to U251 CNS.
Assay [6] relates to PC-3 prostate.
Assay [7] concerns SK-MEL-5 melanoma.
Assay [8] deals with UACC-62 melanoma.
In assay [9] the test system is LOX IMVI melanoma.
Assay [10] relates to SK-MEL-28 melanoma.

This is part of a sample that, as a whole, favours compounds with a hit. Of some 83,000 tested, about 20% had one in any assay.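 The endpoint reported here, percent growth, reads 100 for growth as untreated, 0 for no net growth and -100 for all cells dead.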 Values without a mark were called inactive. Active and inactive are the calls of the source. How the source made its calls: active means growth percent below 10; inactive means the rest.

In the case of `COc1cc2ncnc(Nc3ccc(S(=O)(=O)Nc4cc(C)on4)cc3)c2cc1OCCCN1CCOCC1`, the growth in assay [1] is 105%; in [2] it was 101%; in assay [3], 90.8%; in [4], 101%; in [5], 95.2%; in assay [6], 103%. Also, the growth is 97.1% in assay [7], 104% in [8], 96.4% in assay [9] and 115% in assay [10].
`CC(C)(C)CC(C)(C)Nc1c(-c2c(O)c3ccccc3oc2=O)nc2sccn12`: the growth in [1] was 100%; in assay [2] it was 97%; in [3], 108%; in assay [4], 97%; in [5], 97.7%; in assay [6] it was 92.6%. Besides, the growth in assay [7] was 96.9%; in assay [8], 90.7%; in assay [9], 99.7%; in assay [10], 102%.
For the molecule `COc1cc2c(cc1OC)CC[N+](CCC[N+](C)(C)C)=C2`, the growth in [1] is 101%; in [2], 88.5%; in assay [3], 80.2%; in assay [4], 110%; in [5] it was 98.9%; in assay [6] it was 83.9%. Further, the growth in assay [7] was 104%; in assay [8] it was 110%; in [9] it was 99.3%; in assay [10], 98.7%.
`O=C1/C(=C/c2cccc(Br)c2)COc2ccc(O)c(O)c21`: the growth was -7.69% (active) in assay [1]; 2.91% (active) in assay [2]; 15.1% in assay [3]; 1.36% (active) in assay [4]; -85.3% (active) in assay [5]; -35.1% (active) in assay [6]. In addition, the growth in [7] was 23.3%; in [8] it was -72.2% (active); in [9], -90.8% (active); in [10] it was -17.2% (active).
For `Cc1ccc(C(=O)Nc2ccc(CN3CCN(C)CC3)c(C(F)(F)F)c2)cc1C#Cc1cnc(N)c2ccccc12`, the growth in assay [1] was -69.2% (active); in assay [2] it was -12.8% (active); in assay [3], -70.4% (active); in assay [4], -66.1% (active); in assay [5], -70.5% (active); in assay [6], 3.18% (active). Also, the growth in assay [7] was -85.4% (active); in assay [8] it was 4.11% (active); in assay [9] it was -94.5% (active); in assay [10] it was -86% (active).
Turning to `O=c1c(Cc2ccc(F)cc2)cc(-c2ccccc2)nn1C/C(=N/O)c1ccccc1`, the growth in assay [1] was 44.5%; in [2], 20.3%; in [3] it was 57.8%; in assay [4], 58.3%; in [5] it was 34.5%; in assay [6], 25.9%. The growth was 36.6% in [7], 33.6% in assay [8], 53.1% in assay [9] and 62% in [10].
Turning to `C=C1CC[C@@H]2[C@](C)(COC(C)=O)[C@H](OC(C)=O)CC[C@@]2(C)[C@@H]1CC(Nc1ccc(S(=O)(=O)Nc2nccc(C)n2)cc1)C1=CCOC1=O` (stereo not given in full), the growth in [1] was -42% (active); in assay [2] it was -28.2% (active); in assay [3] it was 9.66% (active); in assay [4], 53.6%; in assay [5] it was 14.6%; in assay [6], 41.5%. Further, the growth in [7] was 45%; in assay [8], 24.2%; in assay [9] it was -72.9% (active); in [10], -7.05% (active).
Turning to `Cc1c2ccncc2c(C)c2c1c1ccccc1n2CCCCCC(=O)O`, the growth is 87.1% in assay [1]; 101% in assay [2]; 82.8% in assay [3]; 86.1% in assay [4]; 85.8% in [5]; 86.2% in assay [6]. Moreover, the growth was 89.8% in [7], 85.2% in assay [8], 74.4% in assay [9] and 113% in assay [10].
`C=C(C)[C@@H]1CC[C@]2(COCCCNCCCN)CC[C@]3(C)[C@H](CC[C@@H]4[C@@]5(C)CC[C@H](OCCCN)C(C)(C)[C@@H]5CC[C@]43C)[C@@H]12`: the growth was -88.4% (active) in assay [1]; -79.7% (active) in [2]; 10.1% in [3]; -78.3% (active) in assay [4]; -94.3% (active) in [5]; -10% (active) in [6]. Also, the growth was 67.2% in assay [7], -88.1% (active) in [8], -93.8% (active) in assay [9] and 16.1% in assay [10].
For `COC(=O)c1c(C)nc(C)c2c1C(=O)C(Br)=C(NCCN1CCOCC1)C2=O`, the growth in assay [1] is 87.9%; in [2], 68.2%; in assay [3], 119%; in assay [4], 101%; in [5], 101%; in [6] it was 86.3%. Besides, the growth in [7] is 70.8%; in assay [8], 55.6%; in assay [9], 82.8%; in assay [10], 113%.
For the molecule `CCOC(=O)c1ccc2c(c1)[n+](=O)c(C(C)=O)c(C(F)(F)F)n2[O-]`, the growth in assay [1] was -36% (active); in assay [2], -0.876% (active); in assay [3] it was 25.6%; in assay [4], 17.4%; in assay [5], 6.13% (active); in assay [6] it was -45.7% (active). Further, the growth in [7] is -94.3% (active); in [8], 2.99% (active); in [9] it was -59.7% (active); in assay [10], 27.9%.
For the molecule `CCCCCC(C)(O)C(C(=O)O)c1ccccc1` (stereo not given), the growth in assay [1] is 106%; in [2], 101%; in assay [3] it was 94.5%; in assay [4], 97.1%; in assay [5], 99.2%; in assay [6], 93.2%. Further, the growth in assay [7] was 101%; in [8], 103%; in assay [9], 102%; in assay [10] it was 98.4%.
In the case of `COc1ccc(/C=C2/CCc3cc4ccc(OC)cc4[o+]c32)c(O)c1`, the growth was 4.44% (active) in assay [1]; 29.6% in assay [2]; 90.9% in assay [3]; 63.1% in assay [4]; 69.4% in assay [5]; 8.84% (active) in [6]. Besides, the growth in assay [7] was 67.8%; in assay [8] it was 47.5%; in assay [9] it was 7.79% (active); in [10] it was 47.8%.
In the case of `CCCCC1=C(Br)C(=O)c2ncccc2C1=O`, the growth in assay [1] was 100%; in [2] it was 104%; in assay [3], 91.9%; in [4] it was 97.9%; in assay [5], 95.5%; in assay [6] it was 90%. The growth in assay [7] was 90.3%; in assay [8], 93.4%; in [9] it was 94.6%; in assay [10], 115%.
As to `CCOC(=O)c1c(C)n2c(=O)cc(C)c3c(OC(C)=O)c(OC(C)=O)cc1c32`, the growth is 41.2% in assay [1]; 102% in assay [2]; 74.1% in assay [3]; 72% in assay [4]; 50.9% in [5]; 59.2% in assay [6]. The growth in assay [7] was 50.3%; in [8], 76.2%; in assay [9], 42.4%; in assay [10], 64.7%.
`O=[N+]([O-])c1ccc(N/N=C\c2cc(Cl)ccc2O)nc1`: the growth in [1] is 26%; in [2], 50.9%; in assay [3], 70.1%; in assay [4], 44.8%; in assay [5], 33%; in assay [6], 24.5%. Also, the growth in assay [7] was 4.09% (active); in assay [8], 11.2%; in [9], 22.6%; in [10], 55.3%.
On to `COc1ccc(C(=O)/C=C/c2ccc(C)cc2)cc1S(N)(=O)=O`, for which the growth in assay [1] is 22.8%; in assay [2], 45.7%; in [3] it was 82.7%; in [4], 14.5%; in [5] it was 17.1%; in [6] it was 50.4%. Moreover, the growth is 82.2% in assay [7], 61.2% in assay [8], 28.8% in assay [9] and 98.1% in [10].
Consider `O=C(Nc1ccccc1)Nc1ccccc1CNc1nc(Nc2ccc(OCCN3CCCC3)cc2)ncc1Cl`, for which the growth in [1] is 41.4%; in assay [2], 13.8%; in assay [3], 90%; in [4] it was 70.6%; in [5], 38.7%; in assay [6], 76.1%. The growth in [7] was 57.2%; in assay [8] it was 86.1%; in assay [9], -68.3% (active); in [10], 78.5%.
For the molecule `Cc1ccc(C2(C)NC(=O)N(CC(=O)Nc3cccc(C)c3)C2=O)cc1` (stereo not given), the growth was 94.4% in assay [1]; 96.6% in [2]; 77.1% in assay [3]; 102% in assay [4]; 99.1% in [5]; 60.1% in [6]. The growth was 98.3% in [7], 84% in assay [8], 96.3% in assay [9] and 107% in assay [10].
`O=C(Cn1cc(CSc2nc3ccccc3o2)nn1)Nc1ccc([N+](=O)[O-])cc1`: the growth in [1] was 106%; in assay [2], 93.9%; in [3] it was 79.4%; in [4] it was 96.3%; in assay [5], 97.9%; in assay [6], 92%. Besides, the growth in [7] is 99.1%; in assay [8], 68.5%; in assay [9], 94.5%; in assay [10], 105%.
Take `C1=C2CCCC3=Cc4ccccc4OC23Oc2ccccc21`: the growth in [1] is 20.1%; in assay [2], 5.93% (active); in assay [3], 23%; in assay [4] it was 27.4%; in assay [5], 26.5%; in [6], 34.7%. Also, the growth was 20% in [7], 14.5% in [8], 23% in assay [9] and 54.2% in assay [10].
With `CN(C)CCOc1ccc(/C(=C(/CCCCCCCCCC[P+](c2ccccc2)(c2ccccc2)c2ccccc2)c2ccccc2)c2ccccc2)cc1`, the growth is -88.7% (active) in assay [1]; -68.5% (active) in assay [2]; -88.7% (active) in [3]; -92.1% (active) in assay [4]; -75% (active) in [5]; -86% (active) in [6]. Moreover, the growth in [7] is -97.1% (active); in assay [8], -82.7% (active); in assay [9], -89.9% (active); in assay [10], -94.1% (active).
For the molecule `COc1ccc(-c2cn(Cc3ccc4c(Br)cc(Br)c(O)c4n3)nn2)cc1`, the growth is 39.3% in assay [1]; 89.5% in assay [2]; 71.6% in assay [3]; 96.9% in assay [4]; 97.3% in [5]; 91.4% in assay [6]. The growth in [7] was 98.6%; in assay [8] it was 95.6%; in [9], 49.4%; in [10] it was 96.3%.
In the case of `COc1cccc(C2C(C#N)=C(N)Oc3c2ccc2ccccc32)c1` (stereo not given), the growth in assay [1] is 9.22% (active); in assay [2], 7.48% (active); in assay [3], 79.8%; in [4], 37.3%; in assay [5], 24.6%; in assay [6], 21.5%. In addition, the growth is -1.37% (active) in assay [7], 37.6% in [8], 14.6% in assay [9] and 69.3% in [10].
In the case of `COc1ccccc1/C=C/C1=C(C)CCC(c2ccccc2OC)C1C` (stereo not given), the growth in assay [1] was 9.57% (active); in assay [2] it was 5.56% (active); in [3], 42.2%; in assay [4] it was 19.6%; in [5], 15.4%; in [6] it was -33.2% (active). The growth in [7] was -13.3% (active); in [8], 10%; in [9], 7.24% (active); in assay [10], 49.8%.

The values are drawn from PubChem BioAssay (NCI).
